# Hits are enriched below; roughly 27% of the tested compounds scored in any of these assays.
# CYP2C19 activ = human CYP2C19 activators, primary screen, biochemical, luminescence; activation factor at 5 µM; recombinant CYP2C19, luciferin-H EGE luminescence; hits give high values; 0 = fully inhibited enzyme, 1 = untreated enzyme; 96,000 tested, under 10 active; Cytochrome P450 2C19 (Homo sapiens), P33261; AID 1025, 2008;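 active means activation factor of at least 2 at 5 µM in the primary screen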
# CYP2C9 activ = human CYP2C9 activators, primary screen, biochemical, luminescence. activation factor at 5 µM. Cytochrome P450 2C9 (Homo sapiens), P11712. actives 1.4% (n = 96,000). recombinant CYP2C9, luciferin-H conversion; hits give high values; factor 1 = untreated enzyme, 0 = blocked;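 active means activation factor of 2 or more for CYP2C9 at a 5 µM dose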
# Pyk2 oligo antag = antagonists of Pyk2 self-association, primary screen, Q293 cells, FERM NanoBiT luminescence, HTS; hits give low values; AID 1347419, 2020; actives 0.83% (n = 99,000); Protein-tyrosine kinase 2-beta (Homo sapiens), Q14289; z-score (the deposit names both 25 µM and 10 µM);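 active means Z-score of -3 or lower, scaled per plate to the spread of control and sample wells; inactive means z-score above -3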;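 further: negative z-score means lost luminescence so less FERM oligomerization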
# CYP2C19 inhib = blockers of cytochrome P450 2C19 activity – biochemical, luminescence, ADME assay, primary screen | P33261 | AID 778, 2007 | inhibition, % at 5 µM | actives 21% (n = 96,000) | CYP2C19 Supersomes, luciferin-H EGE luminescence, 30 min;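 active means CYP2C19 inhibition above a set limit at 5 µM in the primary screen, cut at about 50% in these data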
# Cav3 T inh = Cav3.2 calcium influx blockers – cell-based, Fluo-4 calcium fluorescence, FDSS, MLSMR library, primary screen; Cav3.2-expressing cells; hits give low values; actives 4% (n = 100,000); Voltage-dependent T-type calcium channel subunit alpha-1H (Homo sapiens), O95180; B-score at 10 µM;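 active means single-dose well whose peak fluorescence ratio is a statistical outlier from its plate by either plate-standardised score or position-corrected B-score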
# Target sequence (O95180 whole entry, looked up): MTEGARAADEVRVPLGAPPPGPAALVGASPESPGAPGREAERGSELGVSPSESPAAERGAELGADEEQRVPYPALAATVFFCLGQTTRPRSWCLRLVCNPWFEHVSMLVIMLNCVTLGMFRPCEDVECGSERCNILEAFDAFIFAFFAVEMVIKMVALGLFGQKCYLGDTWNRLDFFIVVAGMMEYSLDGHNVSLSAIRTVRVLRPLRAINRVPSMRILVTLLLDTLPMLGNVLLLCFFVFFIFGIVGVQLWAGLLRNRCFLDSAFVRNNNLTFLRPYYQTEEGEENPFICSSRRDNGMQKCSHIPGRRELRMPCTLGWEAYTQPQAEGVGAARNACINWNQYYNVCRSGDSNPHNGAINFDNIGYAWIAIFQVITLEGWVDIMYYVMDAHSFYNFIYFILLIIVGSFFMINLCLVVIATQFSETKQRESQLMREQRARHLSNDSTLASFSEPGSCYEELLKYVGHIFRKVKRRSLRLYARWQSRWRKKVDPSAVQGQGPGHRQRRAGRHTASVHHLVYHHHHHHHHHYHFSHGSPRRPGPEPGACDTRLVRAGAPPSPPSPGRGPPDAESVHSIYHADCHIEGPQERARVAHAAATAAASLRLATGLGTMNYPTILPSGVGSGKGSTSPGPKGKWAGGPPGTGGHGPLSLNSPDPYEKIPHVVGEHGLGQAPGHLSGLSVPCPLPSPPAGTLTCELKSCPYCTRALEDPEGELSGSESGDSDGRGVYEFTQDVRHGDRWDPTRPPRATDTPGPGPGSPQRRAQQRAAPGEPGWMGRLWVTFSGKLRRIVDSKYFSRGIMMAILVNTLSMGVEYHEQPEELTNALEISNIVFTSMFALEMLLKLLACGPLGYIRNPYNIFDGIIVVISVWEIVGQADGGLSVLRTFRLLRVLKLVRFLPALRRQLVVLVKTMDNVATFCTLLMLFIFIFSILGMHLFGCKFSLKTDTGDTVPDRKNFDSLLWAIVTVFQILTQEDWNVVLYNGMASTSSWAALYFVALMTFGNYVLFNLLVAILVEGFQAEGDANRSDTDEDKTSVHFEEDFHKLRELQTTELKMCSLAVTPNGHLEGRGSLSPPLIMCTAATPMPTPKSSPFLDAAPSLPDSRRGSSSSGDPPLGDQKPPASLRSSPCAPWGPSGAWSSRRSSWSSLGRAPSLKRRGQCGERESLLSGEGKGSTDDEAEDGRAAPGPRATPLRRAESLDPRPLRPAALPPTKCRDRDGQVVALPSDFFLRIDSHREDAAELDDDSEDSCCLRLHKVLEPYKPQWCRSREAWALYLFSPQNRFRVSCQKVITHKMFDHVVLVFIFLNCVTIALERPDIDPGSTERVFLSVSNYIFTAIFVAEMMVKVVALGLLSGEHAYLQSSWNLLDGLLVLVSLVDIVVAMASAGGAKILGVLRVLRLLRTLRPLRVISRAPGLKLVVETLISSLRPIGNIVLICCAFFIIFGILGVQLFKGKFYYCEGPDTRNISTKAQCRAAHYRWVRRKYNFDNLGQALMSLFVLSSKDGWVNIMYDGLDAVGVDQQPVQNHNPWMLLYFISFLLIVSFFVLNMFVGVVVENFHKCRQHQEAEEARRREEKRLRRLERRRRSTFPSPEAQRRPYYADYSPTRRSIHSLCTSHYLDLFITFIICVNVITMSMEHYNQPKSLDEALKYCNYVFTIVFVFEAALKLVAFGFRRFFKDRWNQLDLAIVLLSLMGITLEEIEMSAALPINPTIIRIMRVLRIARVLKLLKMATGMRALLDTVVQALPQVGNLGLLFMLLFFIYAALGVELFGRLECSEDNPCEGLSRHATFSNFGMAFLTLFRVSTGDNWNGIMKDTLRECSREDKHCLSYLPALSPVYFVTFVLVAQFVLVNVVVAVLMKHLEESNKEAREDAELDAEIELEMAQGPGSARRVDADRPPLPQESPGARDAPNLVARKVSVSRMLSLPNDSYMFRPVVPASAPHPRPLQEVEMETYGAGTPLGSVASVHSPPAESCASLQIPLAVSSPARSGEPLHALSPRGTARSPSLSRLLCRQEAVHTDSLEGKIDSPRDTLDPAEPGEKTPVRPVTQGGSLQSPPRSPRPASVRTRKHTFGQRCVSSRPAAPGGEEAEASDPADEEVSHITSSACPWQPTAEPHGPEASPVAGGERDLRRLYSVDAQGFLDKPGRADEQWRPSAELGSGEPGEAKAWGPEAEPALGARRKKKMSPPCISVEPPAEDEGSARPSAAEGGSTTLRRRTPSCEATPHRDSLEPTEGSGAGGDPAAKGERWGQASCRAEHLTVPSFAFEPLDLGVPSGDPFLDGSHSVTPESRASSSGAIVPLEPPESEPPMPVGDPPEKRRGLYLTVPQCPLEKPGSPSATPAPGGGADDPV
# CYP2C9 inhib = blockers of cytochrome P450 2C9 activity – biochemical, luminescence, ADME assay, primary screen | P11712 | actives 20% (n = 96,000) | CYP2C9 Supersomes, luciferin-H conversion | inhibition, % at 5 µM;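 active means blocking of liver enzyme CYP2C9 beyond about 50% at 5 µM, limit read from the data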
# Numbers stand for hits; - = inactive; . = not tested or not shown.
SMILES,CYP2C19 activ,CYP2C9 activ,Pyk2 oligo antag,CYP2C19 inhib,Cav3 T inh,CYP2C9 inhib
CCOC(=O)CSc1nnnn1-c1cccc2ccccc12,.,.,-,.,-,.
CCCSc1nnc(-c2ccccc2N)c(=O)[nH]1,-,-,-,-,-,-
COC(=O)Nc1ccc(S(=O)(=O)NCCO)cc1,-,-,-,-,-,-
CCn1c(SCC(=O)N2CCc3ccccc32)nnc1-c1ccco1,-,-,-,51.4,-,-
CCC(=O)OCc1cc2cccc(C)c2[nH]c1=O,-,-,-,52.6,-,-
COC(=O)N[C@H](CC(C)=O)c1cccc(C(F)(F)F)c1,.,.,.,.,-,.
Cc1cc(C)nc(SCc2nnc(SCC(=O)Nc3c(C)cccc3C)o2)n1,.,.,-,.,-,.
CN(c1ccccc1)S(=O)(=O)c1ccc(C(=O)OCC(=O)N2CCOCC2)cc1,-,-,-,54.8,-,-
COc1ccc(CNC(C)C2COc3ccccc3O2)c(OC)c1 (stereo unspecified),-,-,-,87,-,-
CCOC(=O)c1c(NC(=O)CSc2nnnn2C)sc(C)c1-c1ccc(C)cc1,-,-,-4.2,-,-4.5,76
CC(NC(=O)C1CCCCC1)C(=O)NC1=NCCS1 (stereo unspecified),-,-,-,-,-,-
Cc1nc(C)c(C(=O)NCc2ccccc2Cl)o1,-,-,-,-,-,-
Cc1cccc(C)c1OCC(O)CNC(C)(C)C (stereo unspecified),-,-,-,-,-,-
C=CCn1c(SCc2nc3sc4c(c3c(=O)[nH]2)CCCC4)nc2ccccc2c1=O,.,.,-,.,.,.
CC(C)c1nnc(NC(=O)C2CCN(c3cnccn3)CC2)s1,.,.,-,.,-,.
Cc1oc(-c2ccc(Cl)cc2)nc1CN1CCC(C(=O)NCc2cccs2)CC1,-,-,-,-,-7.5,-
O=C(c1cccc(F)c1)N1CCC(N2CCOCC2)CC1,-,-,-,56,-,-
CCOc1ccc(OCC)c(NC(=O)C2CCCN(S(=O)(=O)c3c(C)noc3C)C2)c1 (stereo unspecified),-,-,-,-,-,-
O=S(=O)(c1ccc(OCc2nc3ccccc3s2)c(Cl)c1)N1CCOCC1,-,-,-,-,-,-
COc1ccc(OC)c(NC(=O)COC(=O)c2c3c(nc4ccccc24)CCCC3)c1,-,-,-4.4,-,-,52
Nc1c(N2CCCCC2)c(=O)[nH]c(=O)n1-c1ccccc1,-,-,-,55,-,-
COC(=O)C(C)Sc1nnc2n(-c3cccc(C)c3)c(=O)c3c4c(sc3n12)CCCC4 (stereo unspecified),-,-,.,-,-,-
COc1cccc(CN2CCCN(S(=O)(=O)c3ccc(Br)cc3)CC2)c1,-,-,-,79,-,-
CCOC(=O)C(CO)(NC(C)=O)C(=O)OCC,-,-,-,-,-,-
O=c1cc(N2CCC3(CC2)OCCO3)[nH]c(=O)n1-c1ccc(Br)cc1,.,.,-,.,-,.
SMILES,CYP2C19 activ,CYP2C9 activ,Pyk2 oligo antag,CYP2C19 inhib,Cav3 T inh,CYP2C9 inhib
COc1cc(C2C(C(=O)c3ccco3)=C(O)C(=O)N2c2cc(C)on2)cc(Br)c1O (stereo unspecified),-,-,-,-,-,59.6
COC(=O)c1ccc(NC(=O)C2CCCN2S(=O)(=O)c2ccc(F)cc2)cc1 (stereo unspecified),.,.,-,.,-,.
CN1CCCCc2c1[nH]c1ccccc1c2=O,-,-,-,-,-,-
O=C(NCC1CCCO1)c1ccc2c(c1)C(=O)N(C1CCCCC1)C2=O (stereo unspecified),-,-,-,-,-,61
COc1cccc(-n2nnnc2SCC(=O)NCc2ccc3c(c2)OCO3)c1,-,-,-,88.2,.,60.0
O=C(CN1CCOCC1)Nc1cccc(C(=O)Nc2cccc(C(F)(F)F)c2)c1,-,-,-,-,-,52
Cc1ccc2[nH]cc(CCNC(=O)c3cccnc3)c2c1,-,-,-,87.8,-,64.2
Cc1nc2c(C(=O)NCCc3ccccc3Cl)c[nH]n2c(=O)c1Cl,.,.,-,.,.,.
NC(=O)c1c(NC(=O)CSc2nc3c(c(C(F)(F)F)n2)CCc2ccccc2-3)sc2c1CCCC2,-,-,-,-,-,-
CN(CC(=O)N1CCCc2c1c(=O)oc1ccc(O)cc21)Cc1ccccc1,-,-,-,96,-,67
CCOC(=O)c1cnc(-c2ccccc2)nc1N,-,-,-,85,-,64
CC(CCc1ccccc1)NS(=O)(=O)c1ccccc1 (stereo unspecified),-,-,-,55,-,75
Cc1ccc(S(=O)(=O)c2c(N)n(/N=C/c3ccco3)c3nc4ccccc4nc23)cc1,-,-,-,68,-,84
CCOC(=O)C(NC(=O)c1ccccc1)(N1CCCC1=O)C(F)(F)F (stereo unspecified),-,-,-,53,-,-
O=C(Nc1nccs1)c1cccc(NC(=O)c2ccco2)c1,.,.,-,.,-,.
Fc1ccc(-n2[nH]nnc2=S)cc1N1CCCC1,-,-,-,-,-,50
O=C(O)CNC(=O)C1COc2ccccc2O1 (stereo unspecified),-,-,-,-,-,-
Cc1noc(C)c1C(=O)Nc1ccccc1-c1ccccc1,-,-,-,-,-,-
COc1cc2cc(CN(Cc3ccc4c(c3)OCO4)C(=O)c3ccco3)c(=O)[nH]c2cc1OC,.,.,-,.,-,.
COc1ccc(NC(=O)c2cc(CN3C(=O)c4ccccc4C3=O)ccc2OC)cn1,-,-,-,-,-,78
COC(=O)c1cc(=O)n(CCc2ccc(OC)c(OC)c2)c(=Nc2ccc(F)c(Cl)c2)s1,-,-,.,57,-,76
O=C(CCCc1nc(-c2ccccc2)no1)N1CCOCC1,-,-,-,-,-,-
CCOc1ccc(C2C=C(c3ccc(C)cc3)Nc3nnnn32)cc1 (stereo unspecified),-,-,-,83,-,84
Fc1ccc(-c2nc3ccncc3[nH]2)cc1,-,-,-,-,-,62.0
O=C(NCc1cccs1)C1CCCN(S(=O)(=O)c2cccs2)C1 (stereo unspecified),-,-,-,-,-,72.4
SMILES,CYP2C19 activ,CYP2C9 activ,Pyk2 oligo antag,CYP2C19 inhib,Cav3 T inh,CYP2C9 inhib
CC(=O)N(CCc1ccccc1C)Cc1cc2cc3c(cc2[nH]c1=O)OCO3,-,-,-,75,-,54
O=C(c1cc(-c2cccs2)on1)N1CCN(c2ccc(F)cc2)CC1,-,-,-,-,-,-
O=C(c1cccnc1)N1CCN(C(=O)c2ccco2)CC1,.,.,-,.,-,.
CCO[C@H]1OC(C(=O)N2CCN(Cc3ccc4c(c3)OCO4)CC2)=C[C@@H](C)[C@@H]1CCCO,.,.,.,.,-,.
COc1ccc(/C(O)=C2/C(=O)C(=O)N(Cc3cccnc3)C2c2ccco2)cc1OC (stereo unspecified),-,-,-,-,-,-
COCCSc1nc2c(c(=O)[nH]c(=O)n2C)n1CCC(C)C,-,-,.,-,.,-
N#CCCn1cnc2c(=S)nc[nH]c21,-,-,-,-,-,-
